Inconclusive results are not listed. Active and inactive are the calls of the source. Unless noted, calls follow the shape of the dose curve; as a rule, active = well fitted curve in the direction sought with a large enough effect; inconclusive = small, poorly fitted or top-dose-only effect, or another doubt; inactive = no such curve, though single readings can be large; an effect the other way counts as inactive or inconclusive. Bounds are passed on as bounds.

The nature of assay [1]: AP1 Signaling Pathway (AID 357; active = well fitted curve in either direction with a large enough effect, not every such curve was filed as active;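 also: ME-180 reporter cells stimulated with EGF at its EC50 level; % is scaled to controls: 0 for no effect and ±100 for the full control effect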). Particulars: ME-180 AP-1-bla reporter, EGF-induced, beta-lactamase ratio, 5 h; at 7.69 µM (top of the series) unless noted. An outline of the steps:
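AP-1-bla ME-180 cells, Opti-MEM + 0.5% dialyzed FBS, plated overnight 37 °C. Cpd titration + EC50 EGF, 5 h 37 °C. CCF4 2.5 h RT; ex 405, em 460/530 ratio → %activity, AC50.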

Assay [2] deals with Cytochrome P450 1A2 (Homo sapiens) (UniProt P05177). Kind of assay: p450-cyp1a2 (AID 410; calls by dose curve; also: potency is read from the fitted curve at half-maximal effect;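 as to activity change, negative = inhibition: -100% = full effect of reference inhibitor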). An outline of the steps: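 Human CYP1A2 (20nM) demethylated Luciferin-ME at its Km (100uM) in 100mM KPO4. After 10 min compound preincubation, NADPH regeneration ran the reaction 60 min at room temperature. Luciferin was read by luminescence, normalized to 57 uM furafylline.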
For assay [3], the target named is Glucocorticoid receptor (Homo sapiens) (UniProt P04150). Kind of assay: GR-GFP Redistribution (AID 450;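 active = compounds whose dose series gives a full or clear partial fitted curve of increased nuclear translocation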; also: potency is read from the fitted curve at half-maximal effect). Particulars: U2OS GR-GFP nuclear translocation, laser cytometry, 2 h.
Assay [4] has the same target. Kind of assay: GR-EFC Redistribution (AID 451; calls by dose curve; also: potency is read from the fitted curve at half-maximal effect). As to conditions: CHO-K1 GR-EFC translocation, beta-gal luminescence, 2 h. An outline of the steps: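 Translocation of GR-ED fusion to nuclear EA restores b-gal, read by luminescence after 1 h room-temperature detection. Engineered CHO-K1 biosensor cells, 1,000/well, exposed 2 h at 37 C to titrations up to 46 uM final.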

Assay [5] concerns the target 3',5'-cyclic-AMP phosphodiesterase 4B (Homo sapiens) (UniProt Q07343). Kind of assay: qHTS Assay for Inhibitors of PDE-IV (AID 607; active = well fitted activation curve with a large enough effect in the main read-out, with a control signal flat, not every such curve was filed as active; also: % of control where 0% means no effect). An outline of the steps:
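Cell-based read-out of cAMP via a modified cyclic nucleotide-gated channel and membrane potential dye (535/590 nm) in HEK293 cells expressing PDE4 endogenously. Compounds tested up to 22.9 uM final; 100 uM RO 20-1724 reference.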
A general note: In qHTS, concentration-response curves come from the screen itself.

In assay [6] the target is Cytochrome P450 3A4 (Homo sapiens) (UniProt P08684). The experiment in a line: qHTS Assay for Activators of Cytochrome P450 3A4 (AID 885). Also: nearly all actives have a fitted effect of over 65% in size. Put shortly: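 Signal was normalized against complete inhibition by 57 uM ketoconazole. The reaction used 20nM CYP3A4 with 25uM Luciferin-PPXE, 10-min compound preincubation and a 60-min NADPH-supported step at RT.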
A short description of assay [7]: qHTS Assay for Identification of Small Molecule Agonists for Hypoxia Response Element Signaling Pathway (AID 914; active = well fitted activation curve with a large enough effect in the signal ratio, with a control signal flat, not every such curve was filed as active; the % refers to the signal ratio; also: potency is read from the fitted curve at half-maximal effect). Particulars: ME-180 HRE-bla reporter, beta-lactamase ratio, CoCl2, 17 h; activation: stronger effect = higher value. An outline of the steps:
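A beta-lactamase reporter under hypoxia response element control in ME-180 cells served as the system. Compound titrations plus EC50 CoCl2 ran 17 h at 37 degrees Celsius; AC50 values were fitted from %Activity.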

A short description of assay [8]: qHTS Assay for Lipid Storage Modulators (AID 1519; calls by dose curve). As to conditions: Drosophila S3 cells, BODIPY lipid droplet/cell ratio, laser cytometry, cells loaded with oleic acid; for activity change, negative = inhibition: at 57.5 µM (top of the series). Put shortly: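 Cells seeded at 5,000 per well were treated with compounds over a concentration series and loaded with oleic acid (400 uM, as added). Lipid droplet fluorescence (488 nm excitation, 500-530 nm channel) was read by laser-scanning cytometry and normalized to 20 uM Triacsin C.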

In assay [9] the target is Dual specificity protein kinase CLK4 (Homo sapiens) (UniProt Q9HAZ1). Kind of assay: qHTS Assay for Inhibitors of CDC-like Kinase 4 (Kinase-Glo Assay) (AID 1770). Also: nearly all actives have a fitted effect of over 65% in size. Also: potency is read from the fitted curve at half-maximal effect. Put shortly: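 Substrate mix (RS peptide 100 uM, ATP 1 uM) dispensed, compound pinned in, then Clk4 added to 25 nM final. Incubated 4.5 h at RT; Kinase-Glo reagent added, luminescence read after 5 min.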
Assay [10] has the same target. Kind of assay: qHTS Assay for Inhibitors of CDC-like Kinase 4 (ADP-Glo Assay) (AID 1771). Also: nearly all actives have a fitted effect of over 70% in size. Also: potency is read from the fitted curve at half-maximal effect. An outline of the steps: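 Clk4 (25 nM) was incubated 1 hr at room temperature with 100 uM RS repeat peptide and 1 uM ATP in buffer with 2 mM MgCl2, 0.5 mM EGTA, 2.5 mM DTT. ADP formed was quantified by ADP-Glo luminescence.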
For assay [11] the target is unchanged. The experiment in a line: qHTS Assay for Inhibitors of CDC-like Kinase 4 (ADP-FP Assay) (AID 1795). Also: nearly all actives have a fitted effect of over 60% in size. Also: potency is read from the fitted curve at half-maximal effect. An outline of the steps: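 Clk4 6.25 nM; RS peptide 100 uM; ATP 1 uM; 25 mM Tris pH 7.5, 10 mM MgCl2; 1 h reaction. ADP detected via antibody/orange tracer FP displacement; TG003 positive control.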
Assay [12] concerns the target Ubiquitin carboxyl-terminal hydrolase 1 (Homo sapiens) (UniProt O94782). Kind of assay: Inhibitors of USP1/UAF1: Pilot qHTS (AID 504865).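 Also: rhodamine fluorescence freed from ubiquitin-rhodamine substrate followed over time; top concentration of the series differs between compounds; % is scaled to controls: 0 for no effect and ±100 for the full control effect; nearly all actives have a fitted effect of over 35% in size.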 Put shortly: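 In 50mM HEPES pH 7.8 containing 0.5mM EDTA, 1mM TCEP, 0.1 mg/ml BSA and 0.01% Tween-20, 1nM USP1/UAF1 is exposed to compound for 15 min, then Ub-Rho (150nM final) is added and fluorescence is read over time.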
The target of assay [13] is Lysosomal acid glucosylceramidase (Homo sapiens) (UniProt P04062). Kind of assay: Glucocerebrosidase-p2 (AID 348; in the data active = potency below about 10 µM; also: potency is read from the fitted curve at half-maximal effect). Particulars: purified GBA, blue fluorogenic substrate, 40 min. Put shortly: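 Compounds titrated from 0.6 nM upwards against 0.2 nM enzyme in pH 5.9 citric acid/KH2PO4, taurocholate, tween-20; blue fluorogenic substrate 80 uM, 40 min room temperature, stopped and read Ex 365/Em 440 for AC50.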

Assay [14] is described as follows: NFAT Signaling Pathway (AID 444; active = well fitted curve in either direction with a large enough effect, not every such curve was filed as active;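 also: carbachol stimulus at about its EC50 of 1 µM final; % is scaled to controls: 0 for no effect and ±100 for the full control effect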). As to conditions: Jurkat NFAT-bla M1, carbachol, beta-lactamase ratio, 5 h; at 7.69 µM (top of the series) unless noted. An outline of the steps:
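Read-out: CCF4 FRET ratio (460 nm/530 nm) after 1 h RT dye loading, used for %activity and AC50 from titration series. Cells: Jurkat NFAT-β-lactamase/M1 line, treated with compound plus 1 uM carbachol for 5 h, 37 °C.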

The target in assay [15] is Mitogen-activated protein kinase 10 (Mus musculus) (UniProt Q61831). The experiment in a line: JNK3 AlphaScreen Assay (AID 530; active = well fitted curve in either direction with a large enough effect, not every such curve was filed as active;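 also: kinase came from lysate of stimulated human HepG2 cells; signal reports phosphorylation of biotinylated GST-cJun 1-79 at Ser73 with 10 µM ATP; % is scaled to controls: 0 for no effect and ±100 for the full control effect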). An outline of the steps:
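Room-temperature AlphaScreen kinase assay; pre-activated HepG2 lysate as JNK3 source, biotin-GST-cJun(1-79) substrate, 10 uM ATP, compound 15 min preincubation.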
Background: Alpha assays give light when donor and acceptor beads are brought close together.

Assay [16] in a line: Stat Signaling Pathway (AID 446; active = well fitted curve in either direction with a large enough effect, not every such curve was filed as active;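 also: ME-180 cervical cancer cells given 40 pM IL-6 alongside compound; SIE-controlled beta-lactamase reporter measured as 460/530 nm FRET emission ratio; % is scaled to controls: 0 for no effect and ±100 for the full control effect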). Particulars: ME-180 SIE beta-lactamase reporter, IL-6 stimulated, 5 h; at 7.69 µM (top of the series) unless noted. An outline of the steps: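 Reporter line: ME-180 cervical carcinoma, SIE-beta-lactamase. Treatment: compound with 40 pM IL-6, 5 hrs, 37 C, in low-serum OPTI-MEM with 10 mM HEPES pH 7.3. Detection: 460/530 nm fluorescence.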
[17] abbreviates: measured here: cell count channel max response.
Where [18] appears, read: measured here: lipid channel max response.

Sequence of Lysosomal acid glucosylceramidase (Homo sapiens) (P04062 whole entry, looked up): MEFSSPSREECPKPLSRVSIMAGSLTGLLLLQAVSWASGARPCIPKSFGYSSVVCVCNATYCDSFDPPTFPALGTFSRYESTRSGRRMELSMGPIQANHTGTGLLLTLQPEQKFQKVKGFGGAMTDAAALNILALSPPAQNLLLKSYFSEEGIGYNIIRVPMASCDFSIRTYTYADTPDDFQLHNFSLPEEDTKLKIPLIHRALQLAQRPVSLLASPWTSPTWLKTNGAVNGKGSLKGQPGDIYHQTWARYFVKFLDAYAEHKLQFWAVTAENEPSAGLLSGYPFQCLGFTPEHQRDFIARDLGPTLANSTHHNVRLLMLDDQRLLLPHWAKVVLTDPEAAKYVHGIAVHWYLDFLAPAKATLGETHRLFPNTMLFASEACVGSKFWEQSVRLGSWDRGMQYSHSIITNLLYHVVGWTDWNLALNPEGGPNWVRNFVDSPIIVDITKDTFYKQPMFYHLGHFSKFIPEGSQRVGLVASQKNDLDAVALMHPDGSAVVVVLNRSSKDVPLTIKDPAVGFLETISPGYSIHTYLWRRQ
Sequence of Cytochrome P450 3A4 (Homo sapiens) (P08684 whole entry, looked up): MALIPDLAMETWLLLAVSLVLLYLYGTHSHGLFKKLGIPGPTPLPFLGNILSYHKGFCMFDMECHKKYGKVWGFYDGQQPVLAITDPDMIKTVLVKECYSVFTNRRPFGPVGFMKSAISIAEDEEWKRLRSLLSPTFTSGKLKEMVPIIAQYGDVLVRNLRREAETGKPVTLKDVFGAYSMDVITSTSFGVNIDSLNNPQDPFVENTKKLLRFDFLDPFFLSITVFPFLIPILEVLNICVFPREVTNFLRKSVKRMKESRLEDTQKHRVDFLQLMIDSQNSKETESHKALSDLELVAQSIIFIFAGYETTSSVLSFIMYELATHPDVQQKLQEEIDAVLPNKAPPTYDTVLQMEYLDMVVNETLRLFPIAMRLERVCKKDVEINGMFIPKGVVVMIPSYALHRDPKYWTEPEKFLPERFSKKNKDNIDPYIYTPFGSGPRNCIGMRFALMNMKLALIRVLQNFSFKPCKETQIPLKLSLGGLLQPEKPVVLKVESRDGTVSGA
Sequence of Ubiquitin carboxyl-terminal hydrolase 1 (Homo sapiens) (O94782 whole entry, looked up): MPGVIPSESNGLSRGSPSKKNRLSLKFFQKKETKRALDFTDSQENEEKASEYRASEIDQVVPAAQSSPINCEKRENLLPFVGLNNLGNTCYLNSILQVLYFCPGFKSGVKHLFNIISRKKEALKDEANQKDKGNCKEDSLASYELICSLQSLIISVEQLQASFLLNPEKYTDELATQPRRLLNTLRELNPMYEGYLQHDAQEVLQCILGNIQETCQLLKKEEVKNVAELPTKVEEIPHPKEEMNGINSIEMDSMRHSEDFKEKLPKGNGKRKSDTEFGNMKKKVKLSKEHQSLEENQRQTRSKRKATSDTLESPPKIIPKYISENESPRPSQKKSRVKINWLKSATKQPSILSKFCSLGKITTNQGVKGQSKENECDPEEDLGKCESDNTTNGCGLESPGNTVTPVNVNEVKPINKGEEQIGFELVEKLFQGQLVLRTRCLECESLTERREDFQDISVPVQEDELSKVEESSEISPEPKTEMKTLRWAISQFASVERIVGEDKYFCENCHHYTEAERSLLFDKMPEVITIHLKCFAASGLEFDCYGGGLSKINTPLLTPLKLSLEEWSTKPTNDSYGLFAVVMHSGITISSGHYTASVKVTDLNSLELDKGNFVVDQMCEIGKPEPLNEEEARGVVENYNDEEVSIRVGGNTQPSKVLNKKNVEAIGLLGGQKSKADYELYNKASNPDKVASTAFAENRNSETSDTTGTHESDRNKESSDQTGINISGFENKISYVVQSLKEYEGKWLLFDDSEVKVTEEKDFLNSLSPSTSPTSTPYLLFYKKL
Sequence of Dual specificity protein kinase CLK4 (Homo sapiens) (Q9HAZ1 whole entry, looked up): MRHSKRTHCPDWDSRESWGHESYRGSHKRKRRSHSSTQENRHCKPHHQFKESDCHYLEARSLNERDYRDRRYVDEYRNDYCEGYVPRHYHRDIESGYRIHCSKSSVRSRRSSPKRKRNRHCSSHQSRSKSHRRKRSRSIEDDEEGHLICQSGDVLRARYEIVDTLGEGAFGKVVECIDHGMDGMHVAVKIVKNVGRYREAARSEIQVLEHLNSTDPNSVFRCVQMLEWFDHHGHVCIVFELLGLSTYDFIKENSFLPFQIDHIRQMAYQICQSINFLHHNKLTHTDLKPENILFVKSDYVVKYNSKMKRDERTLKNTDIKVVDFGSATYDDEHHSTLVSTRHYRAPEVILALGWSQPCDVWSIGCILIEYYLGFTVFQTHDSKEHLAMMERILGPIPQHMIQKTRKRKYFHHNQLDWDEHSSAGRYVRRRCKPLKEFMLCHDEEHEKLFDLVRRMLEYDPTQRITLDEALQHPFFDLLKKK
Sequence of Glucocorticoid receptor (Homo sapiens) (P04150 whole entry, looked up, the tested form may be a part): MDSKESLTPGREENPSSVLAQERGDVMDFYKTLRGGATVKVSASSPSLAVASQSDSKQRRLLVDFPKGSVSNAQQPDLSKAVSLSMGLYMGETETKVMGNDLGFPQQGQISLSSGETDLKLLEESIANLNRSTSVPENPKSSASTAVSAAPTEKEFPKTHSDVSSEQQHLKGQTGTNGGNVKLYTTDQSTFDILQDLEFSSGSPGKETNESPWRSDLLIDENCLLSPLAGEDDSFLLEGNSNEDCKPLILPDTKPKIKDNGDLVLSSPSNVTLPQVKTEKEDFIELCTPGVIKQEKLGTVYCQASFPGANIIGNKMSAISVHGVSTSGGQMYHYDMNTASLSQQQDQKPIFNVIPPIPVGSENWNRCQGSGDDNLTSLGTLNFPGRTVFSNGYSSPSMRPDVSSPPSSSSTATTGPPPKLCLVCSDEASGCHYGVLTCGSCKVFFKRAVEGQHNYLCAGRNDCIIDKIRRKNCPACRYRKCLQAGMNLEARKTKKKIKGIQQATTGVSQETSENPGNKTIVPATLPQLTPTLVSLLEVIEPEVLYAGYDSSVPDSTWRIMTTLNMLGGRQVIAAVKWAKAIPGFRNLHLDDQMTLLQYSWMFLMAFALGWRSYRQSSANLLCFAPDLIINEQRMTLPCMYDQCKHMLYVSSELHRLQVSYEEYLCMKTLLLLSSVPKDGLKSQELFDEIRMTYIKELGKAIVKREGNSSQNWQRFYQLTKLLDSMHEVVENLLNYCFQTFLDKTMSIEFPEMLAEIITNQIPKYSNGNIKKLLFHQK
Sequence of Cytochrome P450 1A2 (Homo sapiens) (P05177 whole entry, looked up): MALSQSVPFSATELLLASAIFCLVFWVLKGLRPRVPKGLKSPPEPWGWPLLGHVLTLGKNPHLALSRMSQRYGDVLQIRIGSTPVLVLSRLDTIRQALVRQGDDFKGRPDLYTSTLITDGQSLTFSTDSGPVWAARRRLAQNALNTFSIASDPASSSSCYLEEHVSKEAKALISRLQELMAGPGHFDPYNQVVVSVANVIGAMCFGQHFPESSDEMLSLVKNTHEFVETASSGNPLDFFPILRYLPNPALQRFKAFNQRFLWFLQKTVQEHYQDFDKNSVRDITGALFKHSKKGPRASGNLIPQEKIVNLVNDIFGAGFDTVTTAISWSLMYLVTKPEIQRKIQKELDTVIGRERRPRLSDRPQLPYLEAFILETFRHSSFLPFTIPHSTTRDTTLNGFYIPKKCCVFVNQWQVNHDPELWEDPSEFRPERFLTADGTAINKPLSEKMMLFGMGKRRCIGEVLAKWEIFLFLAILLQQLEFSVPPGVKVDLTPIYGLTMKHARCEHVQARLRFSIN
Sequence of 3',5'-cyclic-AMP phosphodiesterase 4B (Homo sapiens) (Q07343 whole entry, looked up): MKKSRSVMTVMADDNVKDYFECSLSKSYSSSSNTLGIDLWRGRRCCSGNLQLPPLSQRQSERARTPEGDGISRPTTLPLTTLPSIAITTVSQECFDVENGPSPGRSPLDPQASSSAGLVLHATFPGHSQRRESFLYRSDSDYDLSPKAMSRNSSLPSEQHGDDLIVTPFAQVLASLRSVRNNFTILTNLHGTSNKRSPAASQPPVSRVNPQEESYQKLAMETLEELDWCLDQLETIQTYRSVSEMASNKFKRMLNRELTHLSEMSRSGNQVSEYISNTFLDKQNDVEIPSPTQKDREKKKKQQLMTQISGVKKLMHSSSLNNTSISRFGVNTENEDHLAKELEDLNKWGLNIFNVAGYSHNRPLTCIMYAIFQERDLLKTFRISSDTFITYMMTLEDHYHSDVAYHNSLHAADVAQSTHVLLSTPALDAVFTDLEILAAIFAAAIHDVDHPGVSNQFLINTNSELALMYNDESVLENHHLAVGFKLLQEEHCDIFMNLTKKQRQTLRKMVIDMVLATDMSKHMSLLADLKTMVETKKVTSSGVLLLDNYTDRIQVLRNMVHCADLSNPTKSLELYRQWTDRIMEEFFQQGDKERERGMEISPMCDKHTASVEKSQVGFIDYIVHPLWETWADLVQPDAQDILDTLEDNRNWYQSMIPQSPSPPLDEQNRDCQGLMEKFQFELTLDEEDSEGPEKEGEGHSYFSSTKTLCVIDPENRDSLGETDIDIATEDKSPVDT

As to `COc1ccc(-n2c(=O)c(-c3cn(C)c4ccccc34)nc3cnc(N4CCNCC4)nc32)cc1`, the values for the activity change, negative = inhibition in assay [1] and in assay [8] were 26.2% (inactive) and 7.55% (inactive), respectively. Besides, the Potency was 15.8 µM (active) in [2], > 9.22 µM (inactive) in assay [3], > 46 µM (inactive) in [4] and 3.16 µM (active) in [7]. Also, the Potency entry in assay [5], in assay [6], in assay [9], in assay [10], in assay [11] and in assay [12] was “inactive” throughout. For the same compound, the max response in assay [8] (setting [17]) came out at 16.8%; in assay [8] (setting [18]), 26.4%.

Regarding `N#Cc1cccc(-c2ccc3ncnc(NCCN4CCOCC4)c3c2)c1`, the Potency in assay [13] was > 11.4 µM (inactive); in [3], > 46 µM (inactive); in [4], > 46 µM (inactive); in assay [9], 12.6 µM (active); in [10], 8.91 µM (active). For the same compound, the activity change, negative = inhibition in [1] is 1.43% (inactive); in assay [14], 19.4% (inactive); in assay [8], 4.75% (inactive). The Potency result in assay [15], in assay [5] and in assay [12] was “inactive” in each case. Also, the max response came out at 5.88% in [8] (setting [17]) and 7.51% in assay [8] (setting [18]).

Turning to `CS(=O)(=O)Nc1cccc(-c2nc(NC3CC3)c3ccccc3n2)c1`, the activity change, negative = inhibition is -17.2% (inactive) in assay [1], 0.73% (inactive) in assay [14] and 3.51% (inactive) in assay [8]. The activity, negative = inhibition in [16] was 4.92% (inactive). Besides, the Potency in assay [3] was > 46 µM (inactive); in [4], > 46 µM (inactive); in assay [9], 7.94 µM (active); in assay [10] it was 10 µM (active); in assay [11], 12.6 µM (active). The Potency entry in [15], in assay [5] and in assay [12] was “inactive” in each case. Besides, the max response in assay [8] (setting [17]) is 19.9%; in [8] (setting [18]), 22.8%.

Regarding `COc1cccc(Cn2c(=O)c(-c3cc(F)cc(F)c3)nc3cnc(N4CCNCC4)nc32)c1`, the figures for the Potency in assay [13], in [3] and in assay [4] were > 11.4 µM (inactive), > 9.22 µM (inactive) and > 46 µM (inactive), respectively. Besides, the activity change, negative = inhibition in assay [1] was 117% [activator] (active); in assay [14], 225% [activator] (active); in assay [8] it was -13.2% (inactive). For the same compound, the Potency result in assay [2], in assay [5], in assay [6], in [10] and in assay [11] was “inactive” in each case. Further, the max response in assay [8] (setting [17]) is -15.6%; in [8] (setting [18]), -28.1%.

Consider `COc1ccc(-n2c(=O)c(CCc3ccccc3)nc3cnc(N4CCN(C)CC4)nc32)cc1`, for which the Potency in assay [13] was > 11.4 µM (inactive); in assay [3] it was > 9.22 µM (inactive); in [4], > 46 µM (inactive). Further, the activity change, negative = inhibition in assay [1] is -22.3% (inactive); in assay [14] it was -24% (inactive); in assay [8] it was 2.13% (inactive). In addition, the Potency entry in [2], in assay [15], in [5], in assay [6], in [9] and in [10] was “inactive” each time. Further, the Potency result in assay [12] is “inactive”. In assay [16], the activity, negative = inhibition was -10.4% (inactive). The max response in assay [8] (setting [17]) turned out to be 12.7%; in assay [8] (setting [18]), 12.5%.

Regarding `Cc1ccccc1-c1ccc2ncnc(N3CCNCC3)c2c1`, the Potency is > 11.4 µM (inactive) in [13]; 3.16 µM (active) in [2]; > 46 µM (inactive) in [3]; > 46 µM (inactive) in assay [4]; 20 µM (active) in assay [9]; 31.6 µM (active) in assay [10]. Besides, the values for the activity change, negative = inhibition in [14] and in assay [8] were -1.24% (inactive) and 6.61% (inactive), respectively. The activity, negative = inhibition in [16] is 9.45% (inactive). The Potency entry in assay [15], in [5], in [6] and in assay [12] was “inactive” throughout. In addition, the max response worked out at 4.98% in assay [8] (setting [17]) and 8.2% in assay [8] (setting [18]).

Values taken from PubChem BioAssay (NCATS).
